Source: PubChem BioAssay AID1963321 (National Center for Advancing Translational Sciences (NCATS), 2024)
Results filed as inconclusive are left out. Values without a mark were called inactive. Active and inactive are the calls of the source. The call rests on the fitted dose curve.

Molecular target: cAMP-dependent protein kinase catalytic subunit alpha (Homo sapiens) (UniProt P17612)
Experiment: Protein Kinase A (PKA-HiBiT) enzymatic inhibition screen - Functional assay
Conditions: luminescence; series mostly up to 57.5 µM; activity change, negative = inhibition: at the top concentration
Source text: National Center for Advancing Translational Sciences (NCATS),
National Institute of Health (NIH), Maryland
Discovery and optimization of novel protein-binding ligands underlies many of the methods and applications of biology, drug discovery, clinical diagnostics, and environmental toxicology. Assays for detecting the interaction of, for example, a molecule with a macromolecular target also referred to here as the target of interest (TOI) is dependent on a compatible output technology. Depending on the nature and knowledge surrounding the TOI, whether a receptor, enzyme, regulatory subunit or scaffold, or a sequence-defined nucleic acid folded into a complex tertiary structure, assay strategies can vary widely.
Here we exploit ligand-biased changes in the structural dynamics of the target protein to control reporter alpha complementation allowing a non-competitive, non-functional, non-separation measure of ligand-target interaction.
Using a chemical library of >1,200 compounds enriched for scaffolds known to be associated with the inhibition of firefly luciferase (FLuc) activity (PubChem AIDs 2309) we first illustrate and compare the Structural Dynamics Response (SDR) assay vs. the standard functional FLuc enzyme assay (2). Secondly, we show the specificity and sensitivity of the SDR for the Abelson tyrosine kinase (ABL1) compared to the serine/threonine protein kinase A, using an enriched chemical library of 128 compounds selected, in part, for activity annotated with ABL1 kinase activity using the Pharos database (3).
(1) A. S. Dixon et al., NanoLuc Complementation Reporter Optimized for Accurate Measurement of Protein Interactions in Cells. ACS Chem Biol 11, 400-408 (2016).
Chemistry & Biology, 19, 1060 - 1072 (2012).
(3) K. J. Kelleher et al., Pharos 2023: an integrated resource for the understudied human proteome. Nucleic Acids Res 51, D1405-D1416 (2023).
PROTOCOL TABLE (as described by Inglese J, Shamu CE and Guy RK. 2007)
SEQUENCE No. (e.g., 1, 2, 3, etc.); […] (e.g., C. elegans, Compounds, Incubation, Read, etc.); VALUE and DESCRIPTION.
1. Reagent. Dispense 4 uL PKA-N-HiBiT enzyme per well at a final enzyme concentration of 10 nM in buffer with 87.5 uM ATP (functional assay) into columns 2-48 of four replicate Greiner 1536-well white,solid bottom high base, medium plates per assay. Dispense respective buffer without enzyme at 4 uL/well in column 1 of assay plates using BioRaptr 2.
2. Compounds. Library compounds added at 23 nL/well by pin transfer. DMSO neutral control and H-89 positive control added at 25 nL/well, transfer by Mosquito dispenser.
3. Incubation. Incubate enzyme and compounds at room temperature for 30 min, protect from light.
4. Reagent. (Functional assay) Transfer 25 nL of kemptide peptide substrate to each well of four replicate kinase assay plates with Mosquito dispenser.
5. Incubation. (Functional assay) Kinase Enzyme incubated with peptide substrate for 3 h at room temperature, protected from light.
6. Reagent. (Functional assay) Add 4 uL/well of Kinase-Glo Plus reagent (Promega) to kinase activity assay plates.
7. Detector. (Functional assay) Luminescence measured using CCD-based camera (ViewLux) with settings as follows: Exposure, 1 sec; Gain, High; Speed, Slow; Binning, 2X.
Inglese J, Shamu CE and Guy RK, Reporting data from high throughput screening of small molecule libraries, Nature Chemical Biology, 2007, 3(8): 438-441. doi.org/10.1038/nchembio0807-438.

Compared with `O=C(NCCCNc1nc(Nc2ccc(N3CCOCC3)cc2)ncc1C1CC1)C1CCC1`, `CCNC(=O)C[C@@H]1N=C(c2ccc(Cl)cc2)c2cc(OC)ccc2-n2c(C)nnc21` is lower in “activity change, negative = inhibition” value: 6.95% for the first, 6.55% for the second.

First: C/C(O)=C(\C#N)C(=O)Nc1cc(Br)ccc1Br
Second: N#Cc1cn([C@@H]2O[C@H](CO)[C@H](O)[C@@H]2O)c2ncnc(N)c12
The “activity change, negative = inhibition” value of the first is lower: 7.7% for the first, 8.35% for the second.

For `O=[N+]([O-])O[C@H]1CO[C@H]2[C@@H]1OC[C@H]2O[N+](=O)[O-]`, the “activity change, negative = inhibition” value was 8.94%.

With `Cc1[nH]nc2ccc(-c3cncc(OC[C@@H](N)Cc4c[nH]c5ccccc45)c3)cc12` the Potency was 2010 nM (active).
